Laboratory results taken from ChEMBL document CHEMBL3988442, “University of Dundee, Small-Polar-MMV Screening Library” (2021).
The whole screen tested about 38,000 compounds, of which about 1,200 (3.2%) showed an effect of 50% or more. The median lay at about -58%. Many of the other results were omitted from the sample, so strong results are more common in it than they were.

tested on: Plasmodium falciparum; assay: Calibr Malaria Delayed Death Assay SOP; format: functional, organism-based; parameters: scale not given: in the data most compounds retested in dose-response had high values; conditions: concentration 4.99e-06 (unit not given; other assays of the set use mol/L)

Row | Structure (SMILES) | Percent Effect
1 | CN(Cc1cccc(F)c1)C(=O)CN1CCOC(Cn2cncn2)C1 (centres undefined) | -118.2%
2 | Fc1cnc(N2CCCC3(CCN(c4ncccn4)C3)C2)nc1 (centres undefined) | -118%
3 | CC(C)=CCN1CCC2(CC1)CC(=O)N(Cc1cc(F)cc(F)c1)C2 | 74%
4 | O=C1CCCN1Cc1nnc2n1CCCN(C(=O)c1ccco1)C2 | -1.82%
5 | COc1cc(-c2cc(NC3CCCC3)nc3[nH]ccc23)nc(N)n1 | 62.87%
6 | O=C(COc1ccccc1Br)N1CCOc2ccncc21 | -65.13%
7 | Cc1csc2c(=O)n3c(nc12)CCN(C(=O)c1ccnn1C)CC3 | -147.1%
8 | Fc1ccc(CNCCn2cccn2)c(Cl)c1 | -121.7%
9 | c1ccc(OCc2nc(CNCCn3cccn3)cs2)cc1 | 20.38%
10 | Cc1nc(CNC(=O)NCC(O)c2ccc(F)c(F)c2)cs1 (centres undefined) | -178.5%
11 | Cn1cc(CN2CCCC23CCN(C(=O)c2ccsc2)CC3)cn1.O=C(O)C(F)(F)F | -0.2713%
12 | c1cnc(N2CCCC3(CCN(Cc4ccsc4)C3)C2)nc1 (centres undefined) | 66.41%
13 | COc1ccccc1CN1CC(O)CN(C(=O)OCC(C)C)CC1=O (centres undefined) | -17.94%
14 | O=C(C1CCCN1Cc1nc(-c2ccco2)no1)N1CCSCC1 (centres undefined) | -120.3%
15 | CCCN(CCC)c1ncc(S(=O)(=O)c2ccc(OC)cc2)c(N)n1 | 66.8%
16 | COCC(=O)NCC1CCN(Cc2ccsc2)CC1 | -175%
17 | COc1ccc(CN2CCOC[C@H](Oc3cccnc3)C2)cc1 | -114.4%
18 | CCc1ccc(C(=O)N2CC(C(=O)NC(C)C)C3(CCOCC3)C2)cc1 (centres undefined) | -34.39%
19 | Cc1nc(C)n(C2CCCN(C(=O)c3cn4cccnc4n3)C2)n1 (centres undefined) | -31.26%
20 | O=C(O)C(F)(F)F.O=C(O)C(F)(F)F.O=C(c1c[nH]cn1)N1CCC(F)(F)C2(CCN(c3ccccn3)C2)C1 (centres undefined) | -115.9%
21 | Cc1ccc(CN(C)C(=O)CCNS(=O)(=O)c2cccnc2)cc1 | 36.55%
22 | COc1ccc(NC(=O)Cn2nc(C)c(C(C)=O)c2C)cc1 | 89.56%
23 | COc1ccc(C(N)=O)cc1NCc1nc(-c2cccs2)oc1C | -37.05%

Row | Structure (SMILES) | Percent Effect
24 | c1ccc(C2CN(C3CC3)CC3(CCN(Cc4cscn4)CC3)C2)cc1 (centres undefined) | 80.59%
25 | O=C(Nc1cc(C(F)(F)F)c[nH]c1=O)C1CCCO1 (centres undefined) | -102.8%
26 | O=C1N(Cc2cccc(F)c2F)CCCC1(O)CNCc1ccccn1 (centres undefined) | 0.3162%
27 | CN(CCOCC(F)(F)F)CC1CCN(CCO)CC1 | 17.18%
28 | COc1c(C)cnc(CN2CCn3c(nnc3C(C)C)C2)c1C | -75.36%
29 | NC(=O)c1cccnc1N1C[C@@H]2CC[C@H](C1)N(Cc1ccccn1)C2=O | -36.76%
30 | Cc1ccc2nc(CN3CCCCC3CCn3cccn3)cn2c1 (centres undefined) | -67.34%
31 | Cc1n[nH]c(C)c1NC(=O)Nc1cccnc1N1CCCC1 | -5.845%
32 | CCCN1CCC(N2CCOC(Cc3cccc(OC)c3)C2)CC1 (centres undefined) | -127.7%
33 | CNC(=O)CN(C)CC1(c2ccc(Br)cc2)CC1 | 20.85%
34 | COc1cccc(C(=O)N2CCCC2c2ncc3c(n2)CCN(C)C3)c1 (centres undefined) | -46.26%
35 | O=C(O)C(F)(F)F.c1cncc(N2CCCC3(CCN(CC4CCCO4)CC3)C2)c1 (centres undefined) | 46.34%
36 | Cc1c(CN2CC[C@@H](N3CCC(O)CC3)[C@H](O)C2)[nH]c2ccc(F)cc12 | -24.81%
37 | CN1C(=O)C2(CCCN(C(=O)c3ccc(=O)n(C)n3)C2)c2ccccc21 (centres undefined) | -36.85%
38 | Cc1c(CN2CCCC(C(=O)Nc3ccccc3)C2)cc(C#N)n1C (centres undefined) | 39.8%
39 | Cc1ncc(C(=O)N2CCCC(n3cccn3)C2)s1 (centres undefined) | -29.56%
40 | COc1cccc(N2CCC(CNCc3cccc(C#N)c3)C2)c1 (centres undefined) | -60.34%
41 | CCC(CC)CN1CCN(CC(=O)Nc2ccc3nsnc3c2)CC1 | 27.19%
42 | Cc1nccn1CCCN1CCC(c2nccn2CC2CCC2)CC1 | -43.9%
43 | Cc1ccccc1CCC1CCCN(Cc2nnc(-c3ccco3)o2)C1 (centres undefined) | -11.7%
44 | Cc1nc(CN2CCCC(N(C)Cc3c(C)noc3C)C2)no1 (centres undefined) | 57.32%
45 | c1cc(-c2cnccn2)cc(-c2ccn(CCN3CCCC3)n2)c1 | 67.88%
46 | c1ccc(-c2nc3c(c(NCc4n[nH]c5c4CCC5)n2)CCNC3)cc1 | 89.28%

Row | Structure (SMILES) | Percent Effect
47 | CC(C)Nc1nc2c(c(NC3CC3)n1)CCN(Cc1nccn1C)CC2.O=C(O)C(F)(F)F | 75.38%
48 | Nc1cc(N2CCCC(COc3ccc(F)cc3)C2)ncn1 (centres undefined) | -4.598%
49 | CC(=O)c1ccc(-c2cc(C(F)(F)F)cc(N(C)C)n2)cc1 | -183.7%
50 | CN1CCOC(CNCc2cccc(OCC(F)(F)F)c2)C1 (centres undefined) | 11.83%
51 | Cc1cc(C)n(Cc2ccc(-c3noc(C(=O)NCCO)n3)cc2)n1 | -66.65%
52 | N#Cc1cccc(CNCCC(=O)N2CCc3sccc3C2)c1 | 18.53%
53 | CO[C@@H]1CCN(Cc2cccc(C)n2)[C@@H]2CN(Cc3ccncc3)C[C@@H]21.O=C(O)C(F)(F)F.O=C(O)C(F)(F)F.O=C(O)C(F)(F)F.O=C(O)C(F)(F)F | 30.62%
54 | COCCNC(=O)N1CCCCC1CNC(=O)Nc1ccccc1 (centres undefined) | -90.53%
55 | O=C1CC(c2ccc(O)cc2)c2sc(C(=O)O)c(-c3ccccc3)c2N1 (centres undefined) | -164.8%
56 | Cc1ccc(CNC(=O)CN2CCN(CCO)CC2)s1 | -40.21%
57 | COc1ccc(CNCCC(=O)N2CCc3sccc3C2)cc1O | 34.01%
58 | C=Cc1cccc(CN2C[C@@H](CN(C)CC)[C@@H](CO)C2)c1 | 87.24%
59 | O=C(NCCc1cnccn1)c1cccc(S(=O)(=O)NC2CCOC2)c1 (centres undefined) | -80.94%
60 | Cc1cccc(N2CCOCC3(C2)CN(c2cnn(C)c2)C(=O)CO3)n1.O=C(O)C(F)(F)F (centres undefined) | -79.15%
61 | CSCc1cc(F)ccc1CNC(=O)N1CCC[C@@H]1CO | -21.18%
62 | CCSc1nnc([C@@H](N)CC(C)C)o1.Cl | -105.7%
63 | COCCC(=O)N1CC2(CCN(Cc3ccncc3)CC2)C1 | -37.67%
64 | OCCN1CCC(F)(F)C2(CCN(c3cccnc3)C2)C1 (centres undefined) | -53.32%
65 | CC(C)N(C)[C@@H]1CCN(Cc2ccoc2)[C@H]1Cc1ccccc1 | 9.124%
66 | CCOCCC(=O)Nc1ccnn1-c1ccc(Cl)cc1 | -25.55%
67 | Cc1ccc(CN(C)C(=O)c2ccc(NC3CC3)nc2)o1 | -155.8%
68 | Cc1nc2c(c(NC(C)c3nnn[nH]3)n1)Cc1ccccc1OC2 (centres undefined) | -22.04%
69 | Cc1ncc(CN(C)CC(O)c2ccc(OC(F)(F)F)cc2)s1 (centres undefined) | 62.45%

Row | Structure (SMILES) | Percent Effect
70 | Cn1ccc2c(ccn2CC(=O)Nc2ccc(Br)cc2)c1=O | -82.23%
71 | COc1ccc(CN2C[C@@H]3OCCN(CCN4CCCC4)[C@@H]3C2)cc1.O=C(O)C(F)(F)F.O=C(O)C(F)(F)F.O=C(O)C(F)(F)F | 62.07%
72 | N#Cc1cc(Cl)ccc1N1CCN(C(=O)C2CCC2)CC1 | -79.7%
73 | Cn1cncc1CNC1CC2(CCN(CC3CC3)CC2)c2ccccc21.O=C(O)C(F)(F)F.O=C(O)C(F)(F)F (centres undefined) | -88.17%
74 | O=C(O)C(F)(F)F.O=C(O)C(F)(F)F.c1cncc(N2CCCC3(CCN(CCN4CCCC4)CC3)C2)c1 | 91.95%
75 | Cc1cc(C)n(CC(=O)N(CC2CN(C)CCO2)c2nccs2)n1 (centres undefined) | -86.12%
76 | CC(C)c1nccn1CC1CCCN1Cc1nc2ccccc2n1C (centres undefined) | 20.35%
77 | Cc1ccc([C@]2(O)CC[C@H]3CN(Cc4cccnc4)C[C@H]32)nc1 | -69.34%
78 | Cc1noc(C)c1CN1CCO[C@H]2CN(C3CCOCC3)C[C@H]21.O=C(O)C(F)(F)F | 1.266%
79 | CCc1nc(CN2CCCC2C(=O)NC2CC2)cs1 (centres undefined) | -16.64%
80 | CCOc1ccc(-c2c(C#N)c(N)nc3c2COCC3)cn1 | -92.51%
81 | CC(=O)CSc1nnc2n1N=CN(c1cccc(Cl)c1)C2 | -35.13%
82 | O=C(c1c(O)cnc2ccccc12)N1CCCSCC1 | -75.93%
83 | CO[C@H]1CCN(Cc2cnn(C)c2)[C@@H]2CN(Cc3ccncc3)C[C@H]12.O=C(O)C(F)(F)F.O=C(O)C(F)(F)F.O=C(O)C(F)(F)F | -72.72%
84 | COc1ccc(C(=O)C2CCCN(CCc3ccccc3)C2)c(OC)c1 (centres undefined) | 71.36%
85 | CCCS(=O)(=O)N1CCC2(CN(c3ccccc3)C(=O)CN2C)C1.O=C(O)C(F)(F)F (centres undefined) | -40.82%
86 | CCOc1cccc(C(=O)N(CCC#N)Cc2ccccn2)c1 | -89.54%
87 | CC(CC(=O)c1ccco1)NC(=O)c1ccon1 (centres undefined) | -111.2%
88 | COCCNCC1(O)CCCN(Cc2ccc(F)c(F)c2)C1=O (centres undefined) | 23.01%
89 | CC(c1ccncc1)N(C)S(C)(=O)=O (centres undefined) | -81.75%
